{
  "source": "PubChem BioAssay (NCI)",
  "note": "This is part of a sample that, as a whole, favours compounds with a hit. Of some 83,000 tested, about 20% had one in any assay.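 48-hour exposure, single concentration, 96-well plates; percent growth endpoint where 0 means no net growth. Active: below 10.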 Active and inactive are the calls of the source.",
  "data": [
    {"test_system": "MDA-MB-468 breast", "assay": "NCI-60 one-dose screen, 48 h (100 = growth as untreated, 0 = no growth, -100 = all killed)", "conditions": "10 µM unless noted", "values": [
      {"smiles": "O=C1c2cccnc2C(=O)c2c1c(C(=O)OCCN1CCCCC1)c1ccccn21", "growth": "-16.6% (active)"},
      {"smiles": "CCCCN(CCCC)CC(CN(CC)CC)OC(=O)Nc1ccccc1", "note": "(centres undefined)", "growth": "90% (inactive)"},
      {"smiles": "COc1cccc2c1O/C(=C\\c1ncc([N+](=O)[O-])n1C)C2=O", "growth": "19% (inactive)"},
      {"smiles": "O=S(=O)(NCCNc1nccc(-c2c(-c3ccc(O)cc3)nc3sccn23)n1)c1cccc2ccccc12", "growth": "94.6% (inactive)"}
    ]}
  ]
}
